High-throughput results (PubChem BioAssay)
An excerpt weighted towards active compounds, which were near 3.6% of everything screened.
GCN5L2 inh: qHTS Assay for Inhibitors of GCN5L2; Histone acetyltransferase KAT2A (Homo sapiens), Q92830; GCN5L2 HAT assay, ThioGlo1 CoA-SH fluorescence; Potency, µM (top dose mostly 58.9 µM), without a hit: at the top dose activity change, negative = inhibition, usual class: inhibitors; actives 0.21% (n = 390,000); also: potency is read from the fitted curve at half-maximal effect; % is scaled to controls: 0 for no effect and ±100 for the full control effect
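ThioGlo1-coupled HAT assay: 20nM GCN5L2, 70uM acetyl-CoA, 75uM H3(1-25) peptide, pH 7.5. Fluorescence read at 340/540nm at start and after 20 min at room temperature.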
Rango-impB inh: qHTS Assay for Inhibitors of Rango (Ran-regulated importin-beta cargo) - Importin beta complex formation | Importin subunit beta-1 (Homo sapiens), Q14974 | AID 540263, 2011 | Rango CFP/YFP FRET sensor + importin beta, 45 min | actives 0.031% (n = 340,000) | Potency, µM (titrated, usually from 92.2 µM), inactives show at the top dose inhibition of complex formation; calls by dose curve;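 also: potency is read from the fitted curve at half-maximal effect; 0% = DMSO wells and 100% = buffer wells lacking importin beta; nearly all actives have a fitted effect of over 15% in size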
Target sequence (Q14974 whole entry, looked up): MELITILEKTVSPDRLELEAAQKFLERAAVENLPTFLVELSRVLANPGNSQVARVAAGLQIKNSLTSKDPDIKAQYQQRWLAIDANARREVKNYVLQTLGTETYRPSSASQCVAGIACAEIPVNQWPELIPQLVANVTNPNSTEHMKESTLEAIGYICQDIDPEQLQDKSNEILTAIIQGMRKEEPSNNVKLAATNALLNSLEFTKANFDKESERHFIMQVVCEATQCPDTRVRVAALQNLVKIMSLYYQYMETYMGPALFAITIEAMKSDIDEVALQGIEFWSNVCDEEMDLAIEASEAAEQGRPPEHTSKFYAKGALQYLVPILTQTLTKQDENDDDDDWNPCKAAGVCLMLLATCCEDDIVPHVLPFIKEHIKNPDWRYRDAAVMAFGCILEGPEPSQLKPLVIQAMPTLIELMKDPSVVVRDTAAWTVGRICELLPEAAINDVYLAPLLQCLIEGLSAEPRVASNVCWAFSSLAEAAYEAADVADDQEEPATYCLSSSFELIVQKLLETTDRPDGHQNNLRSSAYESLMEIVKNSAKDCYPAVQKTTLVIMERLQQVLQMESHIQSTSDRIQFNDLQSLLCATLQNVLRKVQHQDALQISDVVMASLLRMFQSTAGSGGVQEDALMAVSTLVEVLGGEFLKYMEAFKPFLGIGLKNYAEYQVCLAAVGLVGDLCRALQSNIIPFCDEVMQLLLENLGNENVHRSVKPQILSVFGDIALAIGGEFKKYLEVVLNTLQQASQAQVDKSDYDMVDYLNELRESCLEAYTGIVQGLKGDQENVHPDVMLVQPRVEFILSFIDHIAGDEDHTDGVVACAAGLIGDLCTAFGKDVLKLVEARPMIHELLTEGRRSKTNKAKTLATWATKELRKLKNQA
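FRET biosensor Rango (snurportin 1 IBB between N-terminal EYFP and C-terminal Cerulean), 50 nM in PBS/1 mM DTT/0.02% Tween-20/0.1% BSA, preincubated 5 min RT with compound; 0.125 microM importin beta added, 45 min RT, CFP/YFP FRET ratio read.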
Rango dissoc inh: qHTS Assay for Inhibitors of RanGTP induced Rango (Ran-regulated importin-beta cargo) - Importin beta complex dissociation | Snurportin-1 (Homo sapiens) + GTP-binding nuclear protein Ran (Homo sapiens) + Importin … | Potency, µM (doses to about 46.1 µM), without a hit: top-dose activity change, negative = inhibition | actives 0.071% (n = 340,000) | AID 540253, 2011 | Biochemical FRET Rango-importin beta, RanGTP-induced dissociation; calls by dose curve; also: potency is read from the fitted curve at half-maximal effect; % of control where 0% means no effect; nearly all actives have a fitted effect of over 45% in size
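Rango (0.1 uM)–importin beta (0.25 uM) complex; RanGTP-RCC1 trigger; 45 min RT; CFP/YFP FRET read.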
PI5P4Ka inh: qHTS for Inhibitors of phosphatidylinositol 5-phosphate 4-kinase (PI5P4K); max response, %; AID 652105, 2013; PI5P4Kalpha enzyme, ADP-Glo luminescence, 60 min; active compounds read low; actives 1.2% (n = 330,000); active = max response of -50% or lower; inconclusive = between -30% and -50%; inactive = -30% or higher; also: value at the top dose of about 77 µM; % is scaled to controls: 0 for no effect and ±100 for the full control effect
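ADP-Glo luminescence end-point read after a 60 min room-temperature kinase reaction of PI5P4Kalpha plus substrate, initiated with ATP at 5 microM final. Buffer: 0.038 M HEPES pH 7.4, EGTA, 0.1% CHAPS, 5% DMSO.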
PLK1 PBD inh: qHTS for Inhibitors of PLK1-PDB (polo-like kinase 1 - polo-box domain): Primary Screen | Serine/threonine-protein kinase PLK1 (Homo sapiens), P53350 | actives 2.8% (n = 360,000) | Potency, µM, without a hit: max response, negative = inhibition, actives largely listed as inhibitors | Plk1 PBD binding of FITC phosphopeptide, fluorescence polarization; also: potency is read from the fitted curve at half-maximal effect; series mostly up to about 57 µM; % is scaled to controls: 0 for no effect and ±100 for the full control effect; nearly all actives have a fitted effect of over 65% in size
VDR inh: Inhibitors of the vitamin D receptor (VDR): qHTS; Vitamin D3 receptor (Homo sapiens), P11473; VDR-SRC2-3 peptide fluorescence polarization, 2 h; Potency, µM, for the others: max response, negative = inhibition, most hits filed as inhibitors; actives 0.93% (n = 400,000); AID 504847, 2011; also: potency is read from the fitted curve at half-maximal effect; % is scaled to controls: 0 for no effect and ±100 for the full control effect
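Fluorescence polarization assay measuring small-molecule disruption of VDR binding to the coregulator peptide SRC2-3. Compounds were pin-transferred (23 nl) into the reagent mix and incubated 2 h at room temperature before reading.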
ADP-Glo interf: qHTS for Inhibitors of PI5P4K: ADP-Glo counter assay. AID 743285, 2014. shares compounds with PI5P4Ka inh. 1,100 tested, under 10 active. Potency, µM (titrated, usually from 76.9 µM), for inactives: at the top dose activity change, negative = inhibition, most hits filed as inhibitors. ADP-Glo detection counter-screen, luciferase luminescence, no enzyme
* hit, by the source's call; u = inconclusive; x = no result given. Unless noted, calls follow the shape of the dose curve; as a rule, active = well fitted curve in the direction sought with a large enough effect; inconclusive = small, poorly fitted or top-dose-only effect, or another doubt; inactive = no such curve, though single readings can be large; an effect the other way counts as inactive or inconclusive.

SMILES	GCN5L2 inh	Rango-impB inh	Rango dissoc inh	PI5P4Ka inh	PLK1 PBD inh	VDR inh	ADP-Glo interf
O=C(CSc1nc(O)cc(=O)n1-c1ccccc1)Nc1nc2ccccc2s1	-11%	u	-11%	-66*	-25%	-15%	2%
COC(=O)c1nnn(CC(=O)Nc2c(C)cccc2C)c1N	-1%	x	x	x	x	7%	x
CCOc1ccc(NC(=O)CC2C(=O)N(c3ccc(F)cc3)C(=O)N2CCc2sccc2C)cc1 (stereo not drawn)	-5%	x	x	x	x	-9%	x
CC(=O)Nc1ccc(CNc2nc(NC(C)C)nc3cc(-c4ccccc4)sc23)cc1	x	x	x	x	1%	x	-2%
c1ccc(-c2cc3nc(NCC4CC4)nc(NCC4CCCCC4)c3s2)cc1	x	x	x	x	-4%	x	5%
Cc1ccc(NC2Sc3ccccc3NC2=O)cc1 (stereo not drawn)	-21%	-1%	15%	-63*	9.5µM*	11µM*	-1%
CCOC(=O)N1CCc2c(sc(NCc3cccs3)c2C(=O)Nc2cc(Cl)ccc2OC)C1	-15%	x	x	x	x	-8%	x
O=C(Cc1cccs1)Nc1ccc(N2CCOCC2)cc1	-8%	-5%	-6%	-53*	-4%	10%	-8%
COc1cccc2c1C(=O)C[C@]1(CCCC[C@@H]1C)O2	-4%	0%	1%	2	-6%	4%	-5%
O=C(NCc1ccc2c(c1)OCO2)c1cc2ncc(Br)cn2n1	-13%	0%	8%	-65*	-17%	13%	-4%
CCOC(=O)N1CCc2c(sc3nc[nH]c(=O)c23)C1	-19%	-2%	-12%	-8	10%	-6%	x
CCCC1(C)C(C#N)C(=O)NC(=O)C1C#N (stereo not drawn)	x	5%	1%	-23	3%	0%	x
Cc1ccccc1OCC(=O)NCC(=O)OCc1ccc2ccccc2c1	x	x	x	x	x	-9%	x
O=c1cc(O)c2sc(Nc3cccc(C(F)(F)F)c3)nc2[nH]1	2%	u	u	-84*	-20%	-23%	-8%
Cc1ccc(CNc2nc(NCc3ccccc3)nc3ccsc23)c(C)c1	x	x	x	x	-2%	x	-2%
COc1cc2c(cc1OC)C(c1ccc(F)cc1)N(c1ccc(F)cc1)C(=O)C2 (stereo not drawn)	-7%	x	x	x	x	12%	x
Cc1cc(Oc2ccc(C#N)cc2)nc(NCc2ccccc2)n1	0%	-3%	1%	-51*	2.7µM*	-22%	1%
O=[N+]([O-])c1ccc(O)c2cccnc12	-9%	2%	19%	-6	-2%	6%	x
Clc1ccc(OCCN2CCCCC2)cc1Cl	3%	-1%	-11%	5	-3%	-14%	x
COc1ccccc1N1CCN(C(=O)c2ccc(C(C)(C)C)cc2)CC1	-2%	2%	19%	-62*	2.7µM*	u	-6%
Cc1cccc(NC(=O)C(=O)NCC(c2cccnc2)N2CCc3ccccc3C2)c1C (stereo not drawn)	-7%	x	x	x	x	-2%	x
COCCNc1nc(NCC2CCCCC2)c2sc(-c3ccccc3)cc2n1	x	x	x	x	-6%	x	-2%
Cc1ccc(Nc2nc(-c3sc(N)nc3C)cs2)cc1	-28%	u	-17%	-54*	u	79µM*	-3%
N#Cc1c(SCC(=O)Nc2nc3ccccc3s2)sc2c(O)cc(=O)[nH]c12	u	u	-13%	-78*	24µM*	-12%	-3%
Cc1ccc2nc(CN3CCN(C(=O)Nc4ccc(C)c(F)c4)CC3)oc2c1	10%	x	x	x	x	10%	x
SMILES	GCN5L2 inh	Rango-impB inh	Rango dissoc inh	PI5P4Ka inh	PLK1 PBD inh	VDR inh	ADP-Glo interf
Cc1ccc(CNc2nc3ccccc3n3c(C)nnc23)cc1	-2%	x	x	x	x	13%	x
CC[C@]12c3[nH]c4cc(-c5ccco5)ccc4c3CCN1C(=O)[C@@H](CC(=O)NCCC1=CCCCC1)C[C@@H]2C(=O)N1CCN(C(=O)c2ccco2)CC1	u	u	u	-73*	-5%	u	1%
O=C(O)CSc1nc2ccccc2c(=O)[nH]1	-6%	0%	0%	x	-3%	20%	x
COC(=O)Nc1ccc(S(=O)(=O)N2CCC(C(=O)N3CCC(C)CC3)CC2)cc1	-2%	3%	0%	-80*	9.5µM*	u	0%
Cc1ccc(OC(=O)NC2CCS(=O)(=O)C2)cc1C (stereo not drawn)	4%	6%	-1%	x	-3%	10%	x
O=C(CSc1nncn1-c1ccccc1)Nc1ccc(N2CCOCC2)cc1	0%	-3%	-1%	-56*	2.7µM*	u	1%
COc1ccc(C(=O)Oc2ccc(/C=N/NC(=O)c3ccccc3OC)cc2[N+](=O)[O-])cc1	0%	2%	3%	-1	-15%	-6%	x
O=C(NCc1ccco1)c1ccc2c(c1)N(Cc1ccccc1F)C(=O)c1ccccc1S2=O (stereo not drawn)	-4%	x	x	x	x	-8%	x
O=C(COc1ccccc1)Nc1cccc(-c2ccc(N3CCOCC3)nn2)c1	-3%	1%	u	-13	-1%	10%	-14%
CCc1nn(CC(=O)NCCC(C)C)c(=O)c2cc3occc3n12	-1%	x	x	x	x	6%	x
O=C(NN1CCOCC1)c1ccc(Cl)cc1Cl	x	-1%	-4%	-8	-12%	-3%	x
O=c1c2[nH]c3ccccc3c2nc(SCc2cccc(F)c2)n1-c1ccccc1	-4%	x	x	x	x	15%	x
CS(=O)(=O)Nc1ccc(C2=NN(C(=O)c3ccco3)C(c3cccc(F)c3)C2)cc1 (stereo not drawn)	-9%	-1%	9%	-65*	-6%	-5%	0%
COc1ccc(CCNC(=O)CCCn2nc(C)c3sc4ccccc4c3c2=O)c(OC)c1	-1%	x	x	x	x	-9%	x
